Data taken from PubChem BioAssay AID1159580 (chemical genetic matrix, 2015).
Out of some 5,500 compounds screened, about 2,000 (36%) were called active. Inconclusive results (about 18%) are left out. Cut-off read from the data, not from the text of the source: active = normalized growth mostly below about 0.91 (no sharp cut-off); inconclusive = no clear call, values can overlap the other calls; inactive = mostly above about 0.92. The list shows a part of the results.

Experiment: chemical genetic growth profiling, strain panel (AID 1159580);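 note: tested at 20 µM; growth read once vehicle control cultures reached saturation at 30 °C; 1 = growth at the plate median or of vehicle wells; lower values mean less growth of the strain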
Conditions: growth OD

Measured: normalized growth

Cn1c(CSc2ccccc2)n[nH]c1=S
inactive: S. cerevisiae deletion strains, locus YAL013W, strain DEP1, hits give low values 0.997 | S. cerevisiae deletion strains, locus YBR229C, strain ROT2, hits give low values 0.99 | S. cerevisiae deletion strains, locus YDL101C, strain DUN1, hits give low values 0.994 | S. cerevisiae deletion strains, locus YDL134C, strain PPH21, hits give low values 1.01 | S. cerevisiae deletion strains, locus YDR150W, strain NUM1, hits give low values 0.949 | S. cerevisiae deletion strains, locus YEL061C, strain CIN8, hits give low values 1.02 | S. cerevisiae deletion strains, locus YGR078C, strain PAC10, hits give low values 0.977 | S. cerevisiae deletion strains, locus YHR030C, strain SLT2, hits give low values 1.01 | S. cerevisiae deletion strains, locus YHR087W, strain rtc3, hits give low values 0.982 | S. cerevisiae deletion strains, locus YJR043C, strain POL32, hits give low values 0.978 | S. cerevisiae deletion strains, locus YJR075W, strain HOC1, hits give low values 0.987 | S. cerevisiae deletion strains, locus YLR039C, strain RIC1, hits give low values 1.05 | S. cerevisiae deletion strains, locus YLR058C, strain SHM2 (second series), hits give low values 0.998 | S. cerevisiae deletion strains, locus YLR085C, strain ARP6, hits give low values 1.09 | S. cerevisiae deletion strains, locus YLR262C, strain YPT6, hits give low values 1.04 | S. cerevisiae deletion strains, locus YML094W, strain GIM5, hits give low values 1.01 | S. cerevisiae deletion strains, locus YMR219W, strain ESC1, hits give low values 0.992 | S. cerevisiae deletion strains, locus YMR263W, strain SAP30, hits give low values 0.963 | S. cerevisiae deletion strains, locus YMR307W, strain GAS1, hits give low values 1.2 | S. cerevisiae deletion strains, locus YNL153C, strain GIM3, hits give low values 0.981 | S. cerevisiae deletion strains, locus YNL298W, strain CLA4 (second series), hits give low values 1.03 | S. cerevisiae deletion strains, locus YNL322C, strain KRE1, hits give low values 1.01 | S. cerevisiae deletion strains, locus YNR030W, strain Alg12, hits give low values 1.02 | S. cerevisiae deletion strains, locus YPL055C, strain LGE1, hits give low values 0.965 | S. cerevisiae deletion strains, locus YPL241C, strain CIN2, hits give low values 1.02 | S. cerevisiae deletion strains, locus YPR135W, strain CTF4, hits give low values 1.04 | S. cerevisiae strains, strain wild type, hits give low values 1.01
